Inconclusive results are not listed. Calls of active or inactive are those of the source. Unless noted, the call rests on the fitted dose curve; in most records, active means well fitted curve in the direction sought with a large enough effect in the repeat runs; inconclusive means weak or mixed curves; inactive means no such curve, though single readings can be large; an effect the other way counts as inactive or inconclusive.
What was measured:
[1] = A CellTox Green Cytotoxicity Assay to monitor cytotoxicity in HepG2 cells - 8 hour (AID 1224890); further: nearly all actives have a fitted effect of over 45% in size
Method in brief: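 Measurements at 0, 8, 16, 24, 32 and 40 h of treatment captured CellTox Green fluorescence in HepG2 cells that had been co-plated with reagent and preincubated 5 h at 37 C/5% CO2.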

[2] = qHTS assay to identify small molecule antagonists of the estrogen receptor alpha (ER-alpha) signaling pathway using the BG1 cell line in the presence of 0.1 nM 17-beta-estradiol - cell viability counter screen (AID 1259241); further: nearly all actives have a fitted effect of over 40% in size
Method in brief: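 VM7Luc4E2 cells (endogenous ER-alpha, 4×ERE-luciferase), hormone-starved 5 days in charcoal-stripped FBS, were treated with compounds plus 0.1 nM 17beta-estradiol for 22 hr at 37C; viability read in same wells as CellTiter-Fluor live-cell protease fluorescence.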

[3] = qHTS assay to identify small molecule antagonists of the androgen receptor (AR) signaling pathway using the MDA cell line in the presence of 0.5 nM R1881 - cell viability counter screen (AID 1259242); further: nearly all actives have a fitted effect of over 45% in size
Method in brief: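 Concentration-response screen of compounds for toxicity in MDA-kb2 reporter cells: 16 hr at 37C with 0.5 nM R1881, endpoint live-cell protease fluorescence measured in the reporter wells.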

[4] = target: Estrogen receptor (Homo sapiens) (UniProt P03372); experiment: qHTS assay to identify small molecule antagonists of the estrogen receptor alpha (ER-alpha) signaling pathway using the BG1 cell line in the presence of 0.1 nM 17-beta-estradiol (AID 1259244); further: nearly all actives have a fitted effect of over 50% in size
Sequence of Estrogen receptor (Homo sapiens) (P03372 whole entry, looked up): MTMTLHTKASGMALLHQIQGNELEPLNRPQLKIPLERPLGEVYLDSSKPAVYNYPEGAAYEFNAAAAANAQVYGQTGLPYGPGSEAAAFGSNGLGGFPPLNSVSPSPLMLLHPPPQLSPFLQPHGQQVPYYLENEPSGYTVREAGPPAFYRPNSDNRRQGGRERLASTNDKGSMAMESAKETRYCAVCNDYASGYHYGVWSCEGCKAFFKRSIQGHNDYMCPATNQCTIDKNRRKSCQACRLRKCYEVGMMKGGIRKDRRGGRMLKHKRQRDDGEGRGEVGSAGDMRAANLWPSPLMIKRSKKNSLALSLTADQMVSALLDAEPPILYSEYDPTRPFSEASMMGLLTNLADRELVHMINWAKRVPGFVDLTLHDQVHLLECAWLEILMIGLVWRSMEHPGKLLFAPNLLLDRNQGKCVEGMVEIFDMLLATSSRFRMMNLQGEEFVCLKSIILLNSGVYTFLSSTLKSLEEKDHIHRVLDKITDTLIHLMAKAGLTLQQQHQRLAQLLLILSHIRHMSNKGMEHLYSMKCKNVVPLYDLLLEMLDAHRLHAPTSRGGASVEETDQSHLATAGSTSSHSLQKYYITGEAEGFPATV
Method in brief: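 Compounds were tested against 0.1 nM (final) 17beta-estradiol in VM7Luc4E2 cells, which express full-length ER-alpha and an ERE-luciferase reporter; luminescence was recorded following 22 h exposure.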

[5] = qHTS assay to identify small molecule HDAC inhibitors (AID 1259364);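 further: wild-type HCT-116 cells with endogenous class I/II HDAC activity; top concentration of the series differs between compounds; nearly all actives have a fitted effect of over 45% in size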
Method in brief: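 Screening used wild-type human colon HCT-116 cells incubated overnight, dosed with compounds for 2 hours, and assayed with a homogeneous luminogenic HDAC I/II reagent for 30 minutes at room temperature.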

[6] = qHTS assay to identify small molecule HDAC inhibitors - cell viability counter screen (AID 1259365); further: series mostly up to about 92 µM; nearly all actives have a fitted effect of over 50% in size
Method in brief: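 Wild-type HCT-116 cells were seeded at 1,500 per well, incubated overnight at 37 C, then exposed to compounds in DMSO for 2hr. Viability was read by CellTiter-Glo luminescence after 30min at room temperature.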

[7] = qHTS assay to identify small molecule antagonists of the sonic hedgehog signaling (Shh) pathway - cell viability counter screen (AID 1259367); further: nearly all actives have a fitted effect of over 55% in size
Method in brief: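 Conditioned medium drove Shh signaling in 3T3 Gli1-Luc cells exposed to compounds at 37C and 5% CO2. Viability was determined from CellTiter-Fluor fluorescence, with reagent incubated 1 hr after 23 hr of treatment.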

[8] = qHTS assay to identify small molecule agonists of the sonic hedgehog signaling (Shh) pathway (AID 1259368; calls by dose curve; further: series mostly up to about 92 µM; nearly all actives have a fitted effect of over 15% in size)
Method in brief: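 Hedgehog pathway agonism scored by increased firefly luciferase luminescence in 3T3Gli1-Luc cells treated 24 hr at 37 C; detection used a 30 min room-temperature reagent incubation.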

[9] = qHTS assay to identify small molecule antagonists of the sonic hedgehog signaling (Shh) pathway (AID 1259369; calls by dose curve; further: nearly all actives have a fitted effect of over 45% in size; further: potency means the concentration at half of the fitted maximal effect)
Method in brief: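 NIH/3T3 stable Gli1-Luc clone, 2,000 cells/well, 4hr settle; cpd + conditioned medium 24hr; Luc reagent 30min RT; luminescence.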

[10] = target: Estrogen receptor beta (Homo sapiens) (UniProt Q92731); experiment: qHTS assay to identify small molecule agonists of the estrogen receptor beta (ER-beta) signaling pathway (AID 1259377; active means well fitted activation curve with a large enough effect in the signal ratio in the repeat runs, not every such curve was filed as active; the % refers to the signal ratio)
Sequence of Estrogen receptor beta (Homo sapiens) (Q92731 whole entry, looked up): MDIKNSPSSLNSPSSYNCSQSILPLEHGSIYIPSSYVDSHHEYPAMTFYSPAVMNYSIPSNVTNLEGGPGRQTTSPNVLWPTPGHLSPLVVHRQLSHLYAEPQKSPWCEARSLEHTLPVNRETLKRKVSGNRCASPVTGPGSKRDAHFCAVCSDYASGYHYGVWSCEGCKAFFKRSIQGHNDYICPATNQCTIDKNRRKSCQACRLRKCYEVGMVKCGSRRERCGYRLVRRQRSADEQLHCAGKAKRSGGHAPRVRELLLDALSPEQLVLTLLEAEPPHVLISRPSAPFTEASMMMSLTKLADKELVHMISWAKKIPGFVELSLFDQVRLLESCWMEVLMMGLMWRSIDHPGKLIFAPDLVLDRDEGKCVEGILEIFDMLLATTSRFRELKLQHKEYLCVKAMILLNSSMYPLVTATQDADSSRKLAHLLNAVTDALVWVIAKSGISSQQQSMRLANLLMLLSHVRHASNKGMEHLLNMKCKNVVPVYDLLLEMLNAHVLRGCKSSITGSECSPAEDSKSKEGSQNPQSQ
Method in brief: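 ER-beta-UAS-bla HEK293T (GripTite) cells carrying a UAS-driven beta-lactamase reporter, in medium with 2% charcoal-stripped FBS, were exposed to compounds for 16 hr at 37C; LiveBLAzer B/G FRET substrate was then added and fluorescence read after 2 hours at room temperature.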

[11] = target: Estrogen receptor beta (Homo sapiens) (UniProt Q92731); experiment: qHTS assay to identify small molecule antagonists of the estrogen receptor beta (ER-beta) signaling pathway (AID 1259378; active means well fitted inhibition curve with a large enough effect in the signal ratio in the repeat runs, not every such curve was filed as active; the % refers to the signal ratio)
Method in brief: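 ER-beta-UAS-bla HEK293T (GripTite) cells in 2% charcoal-stripped FBS medium were preincubated 6 hr at 37C, dosed with compound, then stimulated with 1 nM E2 (final) for 16 hr; beta-lactamase reporter read by B/G FRET fluorescence after 2 hr substrate loading.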

[12] = qHTS assay to identify small molecule agonists of the androgen receptor (AR) signaling pathway in the presence of an antagonist - cell viability counter screen (AID 1259379);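 further: MDA-kb2 human breast cancer cells carrying an MMTV luciferase reporter; series mostly up to about 92 µM; nearly all actives have a fitted effect of over 25% in size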
Method in brief: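 MDA-kb2 viability measured by CellTiter-Fluor fluorescence in the same wells as the luciferase signal; nilutamide 3.0uM final; 15-point compound titration; 16 hr at 37C.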

[13] = qHTS assay to identify small molecule antagonists of the estrogen receptor beta (ER-beta) signaling pathway - cell viability counter screen (AID 1259382); further: series mostly up to about 92 µM; nearly all actives have a fitted effect of over 55% in size
Method in brief: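 Readout: luminescence, CellTiter-Glo, same wells as bla assay. System: ER-beta-UAS-bla GripTite HEK293T, 2% charcoal-stripped FBS. Exposure: compounds plus 1nM 17-beta-estradiol, 16 hr, 37C.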

[14] = target: Estrogen receptor (Homo sapiens) (UniProt P03372); experiment: qHTS assay to identify small molecule agonists of the estrogen receptor alpha (ER-alpha) signaling pathway in the presence of an antagonist (AID 1259383; calls by dose curve; further: top concentration of the series differs between compounds; nearly all actives have a fitted effect of over 15% in size)
Method in brief: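 Quantitative HTS confirmation: compounds titrated at 15 concentrations onto estrogen-deprived VM7Luc4E2 cells carrying a four-ERE luciferase construct, with ICI-182,780 present at 10.0nM final. Signal is luminescence after 22hr exposure.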

[15] = qHTS assay to identify small molecule agonists of the sonic hedgehog signaling (Shh) pathway - cell viability counter screen (AID 1259366); further: nearly all actives have a fitted effect of over 50% in size
Method in brief: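 NIH/3T3-derived 3T3 Gli1-Luc cells (stable Gli1-responsive firefly luciferase reporter) were seeded, rested 4 hr at 37 C/5% CO2, then exposed to compounds in DMSO for 24 hr; viability was read by CellTiter-Fluor fluorescence in the same wells.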

[16] = qHTS assay to identify small molecule agonists of the estrogen receptor beta (ER-beta) signaling pathway - cell viability counter screen (AID 1259380); further: nearly all actives have a fitted effect of over 30% in size
Method in brief: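 Measured: luminescence from CellTiter-Glo after 30 min at room temperature, added to wells already read for the LiveBLAzer FRET reporter (2 hr substrate); ER-beta-UAS-bla HEK293T cells had 16 hr compound treatment at 37C, 5% CO2.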

[17] = qHTS assay to identify small molecule agonists or antagonists of the thyroid stimulating hormone receptor (TSHR) signaling pathway - wild type cell line counter screen (AID 1259384; calls by dose curve)
Method in brief: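 Wild-type HEK293 cells were plated 18 h at 37 C/5% CO2, pin-dosed with compound plus Ro20-1724 medium, held 30 min at room temperature, then given cAMP-d2 and anti-cAMP-cryptate; fluorescence was read after 1 h. Fifteen concentrations, triplicate.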

[18] = qHTS assay to identify small molecule phospholipidosis (PLD) inducers (AID 1259344; active means well fitted curve in the direction sought with a large enough effect; an effect the other way counts as inactive or inconclusive)
Method in brief: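 After 4 h attachment on collagen I, HepG2 cells were dosed with compound alongside LipidTOX Red, kept 24 h at 37 C, fixed, and imaged for lamellar phospholipid pits.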
On the % scale 0 is the no-effect control and ±100 the full control effect.

C=C(C)C(=O)OCC(C)(C)COC(=O)C(=C)C
inactive: outcome [1] | Potency [2] | outcome [3] | Potency [4] | Potency [5] | outcome [6] | Potency [7] | outcome [8] | Potency [9] | Potency [10] | outcome [11] | Potency [12] | outcome [13] | outcome [14]

CCCCCCCCSCC
inactive: outcome [1] | Potency [2] | outcome [3] | Potency [4] | Potency [5] | outcome [6] | Potency [15] | Potency [7] | outcome [8] | Potency [9] | Potency [10] | outcome [11] | Potency [12] | Potency [16] | outcome [13] | outcome [14] | outcome [17]

Cc1ccccc1C(=O)Nc1ccc(C(=O)N2CCCC(N(C)C)c3ccccc32)cc1 (stereo unspecified)
active: Potency [9] 15 µM
inactive: outcome [1] | Potency [2] | outcome [3] | Potency [4] | Potency [5] | outcome [6] | outcome [8] | Potency [10] | outcome [11] | Potency [12] | outcome [13] | outcome [14] | outcome [17]

C[C@@H](Oc1ccc(CNC(=O)c2cccnc2Oc2ccc3c(c2)OCO3)c(F)c1)C(=O)O
inactive: outcome [1] | Potency [2] | outcome [3] | Potency [4] | Potency [5] | outcome [6] | Potency [15] | Potency [7] | outcome [8] | Potency [9] | Potency [10] | outcome [11] | Potency [12] | Potency [16] | outcome [13] | outcome [14]

CCCN1C[C@H](CSC)C[C@@H]2c3cccc4[nH]cc(c34)C[C@H]21
inactive: outcome [1] | Potency [2] | outcome [3] | Potency [4] | outcome [18] | outcome [6] | Potency [7] | outcome [8] | Potency [9] | Potency [10] | Potency [12] | outcome [13] | outcome [14] | outcome [17]

c1ccc2nccnc2c1
inactive: outcome [1] | Potency [2] | outcome [3] | Potency [4] | Potency [5] | outcome [6] | Potency [7] | outcome [8] | Potency [9] | Potency [10] | Potency [12] | Potency [16] | outcome [14] | outcome [17]

O=Cc1ccc(Cl)c(Cl)c1
inactive: outcome [1] | Potency [2] | outcome [3] | Potency [5] | outcome [6] | Potency [15] | Potency [7] | outcome [8] | Potency [9] | Potency [10] | outcome [11] | Potency [12] | Potency [16] | outcome [13] | outcome [17]

C=C(C)C(=O)OCCNC(C)(C)C
inactive: outcome [1] | Potency [2] | outcome [3] | Potency [5] | outcome [6] | Potency [15] | Potency [7] | outcome [8] | Potency [9] | Potency [12] | Potency [16] | outcome [13] | outcome [17]

CCCCC(CC)COCCO (stereo unspecified)
inactive: outcome [1] | Potency [2] | outcome [3] | Potency [5] | outcome [6] | Potency [15] | Potency [7] | outcome [8] | Potency [9] | Potency [10] | outcome [11] | Potency [16] | outcome [13] | outcome [14] | outcome [17]

CC(C)N(c1ccccc1)C(C)C
inactive: outcome [1] | Potency [2] | outcome [3] | Potency [5] | outcome [6] | Potency [15] | Potency [7] | outcome [8] | Potency [9] | Potency [10] | outcome [11] | Potency [12] | outcome [14] | outcome [17]

CCOC(=O)c1ccc(OC(=O)CCCCCN=C(N)N)cc1
inactive: outcome [1] | Potency [2] | outcome [3] | outcome [18] | outcome [6] | Potency [15] | Potency [7] | outcome [8] | Potency [9] | Potency [12] | outcome [13] | outcome [14] | outcome [17]

COc1ccc(C2CNC(=O)C2)cc1OC1CCCC1 (stereo unspecified)
inactive: outcome [1] | Potency [2] | outcome [3] | outcome [18] | Potency [5] | outcome [6] | Potency [15] | Potency [7] | outcome [8] | Potency [10] | outcome [11] | Potency [12] | Potency [16] | outcome [13] | outcome [17]

N[C@@H](COP(=O)(O)O)C(=O)O
inactive: cytotoxicity increase [1] 3.11% [at 15.8 µM] | activity change, negative = cytotoxicity [2] 0.527% [at 19 µM] | viability change, negative = cytotoxic [3] 4.56% [at 19 µM] | outcome [18] | activity change, negative = inhibition [5] -0.0158% [at 19 µM] | activity change, negative = cytotoxicity [6] 0.384% [at 19 µM] | viability change, negative = cytotoxic [15] -4.16% [at 19 µM] | viability change, negative = cytotoxic [7] 5.61% [at 19 µM] | activity change [8] -1.5% [at 18.9 µM] | activity change, negative = inhibition [9] 28.3% [at 19 µM] | activation [10] 0.272% [at 19 µM] | activity, negative = inhibition [11] 18.6% [at 19 µM] | activity change, negative = cytotoxicity [12] -2.46% [at 19 µM] | activity change, negative = cytotoxicity [16] 5.8% [at 19 µM] | cAMP activity change [17] 0.501% [at 18.9 µM]

FC(F)(F)c1ccccc1-n1ccnc1
inactive: outcome [1] | Potency [2] | outcome [3] | outcome [18] | Potency [5] | outcome [6] | Potency [15] | Potency [7] | outcome [8] | Potency [9] | Potency [12] | Potency [16]

From PubChem BioAssay (Tox21)
